Assay outcomes (PubChem)
A647 autofl: A647 region autofluorescence; Compound fluorescence, A647 channel (570/671 nm), Tris buffer; max dye-equivalent concentration, M; 59,000 tested, under 10 active
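Buffer was dispensed, compounds and Alexa 647 standards were pin-transferred, and plates sat 15 min at room temperature. Intensity at 570/671 nm was then converted to dye-equivalent concentration using the plate's A647 standard curve.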
Rhodamine autofl: rhodamine region autofluorescence; max dye-equivalent concentration, M; Rhodamine-region fluorescence, 547/598 nm, Tris buffer; hits give high values; actives 0.05% (n = 59,000); AID 594; in the data active means max dye-equivalent concentration above about 11 nM; inconclusive means between about 1.1 nM and that limit
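Read-out is relative fluorescence at 547 nm excitation and 598 nm emission, expressed as dye-equivalent concentration using rhodamine standards on every plate. Each compound was profiled across a concentration series after 15 min in 100 mM Tris, pH 8.0.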
A488 autofl: compound fluoresces in the A488 spectral region | compound autofluorescence, A488 spectral region, dye equivalency; Compound Type: qHTS ECL - MLSMR | max dye equivalency, M | actives 0.1% (n = 59,000)
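Readout is A488 dye-equivalent concentration, calibrated by a per-plate six-point Alexa 488 series. Compounds in 100 mM Tris buffer pH 8.0 were incubated 15 min at room temperature. Plates were imaged using 480 nm excitation/540 nm emission filters.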
Resorufin fluor: resorufin region autofluorescence; Compound fluorescence, resorufin region 547/598 nm, buffer; hits give high values; max dye-equivalent concentration, M; actives 0.04% (n = 59,000)
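Compounds in 100 mM Tris, pH 8.0, incubated 15 min at room temperature, then fluorescence read at 547 nm excitation/598 nm emission. Signal converted to dye-equivalent concentration via an on-plate six-point resorufin standard curve, per compound concentration.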
Fluorescein fluor: fluorescein region autofluorescence; actives 0.91% (n = 59,000); max fluorescein-equivalent concentration, M; Compound autofluorescence, 480/540 nm, fluorescein-equivalent; hits give high values; in the data active means max fluorescein-equivalent concentration above about 10 nM; inconclusive means between about 1.1 nM and that limit
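Values reflect compound autofluorescence, normalized to fluorescein on the same plate and reported at each tested concentration. Conditions: 100 mM Tris pH 8.0, room temperature, 15 min, excitation 480 nm, emission 540 nm.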
TexasRed autofl: compounds fluorescent in Texas Red spectral region; Compound fluorescence, Texas Red channel, 547/618 nm; hits give high values; max dye-equivalent concentration, M; actives 0.06% (n = 59,000); in the data active means max dye-equivalent concentration above about 10 nM; inconclusive means between about 1.1 nM and that limit
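Compound fluorescence was read after 15 min at room temperature in 100 mM Tris, pH 8.0, using 547 nm excitation and 618 nm emission across a concentration series. It was expressed as Texas Red dye-equivalent concentration from an on-plate standard curve.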
Of the large screens only hits and unclear results are named; the others gave an inactive call; ! = not confirmed by another sample. In the library only some 0.96% were active in any assay of this set; here they are far more common. Unless noted, how the calls were made is not given here.

CCN(CC)C(=O)N[C@H]1C=C2c3cccc4[nH]cc(c34)C[C@@H]2N(C)C1	A488 autofl inconclusive, Fluorescein fluor 5e-08M, TexasRed autofl inconclusive
CC(C)[C@@]1(NC(=O)[C@@H]2C[C@H]3c4cccc5[nH]cc(c45)C[C@@H]3N(C)C2)O[C@]2(O)[C@H]3CCCN3C(=O)[C@H](Cc3ccccc3)N2C1=O	TexasRed autofl inconclusive
COc1ccc(C[C@@H]2NC[C@H](O)[C@H]2OC(C)=O)cc1	Fluorescein fluor inconclusive
C[C@@H](CO)NC(=O)[C@H]1C=C2c3cccc4[nH]cc(c34)C[C@H]2N(C)C1	Fluorescein fluor inconclusive
CCCCCC[C@H]1C(=O)O[C@@H](C)[C@H](NC(=O)c2cccc(NC=O)c2O)C(=O)O[C@@H](C)[C@@H]1OC(=O)CC(C)C	none
c1ccc2c(c1)[nH]c1cnccc12	Fluorescein fluor inconclusive
Cc1c2ccncc2c(C)c2c1[nH]c1ccccc12	Fluorescein fluor 1.1e-08M!
O=c1ccc2cc(O[C@@H]3O[C@@H](CO)[C@@H](O)[C@@H](O)[C@H]3O)c(O)cc2o1	none
CCC(=NC1CCN(Cc2ccccc2)CC1)c1c(O)[nH]c(=O)[nH]c1=O	none
CSC([N-]/N=C/c1cccc(C)n1)=[S]=[Cu].CS[C@H]([S-])[N-]/N=C/c1cccc(C)n1	none
C=C(C)[C@@H]1CN[C@H](C(=O)O)[C@H]1CC(=O)O	TexasRed autofl inconclusive
CC(C)C[C@H]1C(=O)N2CCC[C@@H]2[C@]2(O)O[C@](NC(=O)[C@H]3C=C4c5cccc6[nH]cc(c56)C[C@H]4N(C)C3)(C(C)C)C(=O)N12	Fluorescein fluor 1.3e-08M
C[C@@]12CC[C@H](O)C[C@@H]1CC[C@H]1[C@H]2C[C@@H](O)[C@]2(C)[C@@H](C3=CC(=O)OC3)CC[C@@]12O	none
CC(C)[C@@]1(NC(=O)[C@@H]2C=C3c4cccc5[nH]cc(c45)C[C@@H]3N(C)C2)O[C@]2(O)[C@H]3CCCN3C(=O)[C@H](Cc3ccccc3)N2C1=O	A488 autofl inconclusive, Fluorescein fluor 2.89e-08M
N[C@@H](Cc1cc(Br)c(O)c(Br)c1)C(=O)O	none
CN1C[C@H](CO)C=C2c3cccc4[nH]cc(c34)C[C@@H]21	Fluorescein fluor 2.68e-08M
CC(C)OC(=O)c1c(N)n(Cc2ccco2)c2nc3ccccc3nc12	A488 autofl inconclusive, Fluorescein fluor 3.6e-08M
Cn1c(=O)c2nncnc2n(C)c1=O	Fluorescein fluor 1.06e-08M
O=C1C[C@H]2OCCC=C3CN4CC[C@@]56c7ccccc7N1[C@@H]5[C@H]2[C@H]3C[C@@H]46	none
CCn1nc(-c2ccccc2)nc2c(=O)n(C)c(=O)nc1-2	A488 autofl 1.08e-08M, Fluorescein fluor 1.78e-07M
CC(C)n1cc2c3c(cccc31)[C@@H]1C[C@H](C(=O)O[C@@H](C)[C@H](C)O)CN(C)[C@H]1C2	Fluorescein fluor 1.1e-08M
CC[C@H](CO)NC(=O)[C@H]1C=C2c3cccc4[nH]cc(c34)C[C@@H]2N(C)C1	Fluorescein fluor 2.1e-08M
O=C(O)/C=C\c1ccc[c]([Sb](=[O])([OH])[OH])c1	Fluorescein fluor inconclusive
CN1CCN(c2ccc([N+](=O)[O-])c3[nH]o[n+](=O)c23)CC1	Rhodamine autofl inconclusive, A488 autofl inconclusive, Fluorescein fluor 1.3e-07M
C[C@H]1CC[C@@H]2[C@@H](C)C(=O)O[C@H]3O[C@@]4(C)CC[C@@H]1[C@]32OO4	none
CN1C(=O)C(Cc2c[nH]c3ccccc23)C(=O)N(C)C1=O	Rhodamine autofl 1.4e-08M, A488 autofl inconclusive, Resorufin fluor 1e-08M, Fluorescein fluor 3.4e-08M, TexasRed autofl inconclusive
Ic1ccccc1CN[C@@H]1C2CCN(CC2)[C@H]1C(c1ccccc1)c1ccccc1	none
C=CCn1c(O)c(C=NCCN(C)C)c(=O)[nH]c1=O	Fluorescein fluor inconclusive
CC(C)(C)OC(=O)c1c(N)n(Cc2ccco2)c2nc3ccccc3nc12	Fluorescein fluor 2.8e-08M
CC[C@@H](CO)NC(=O)[C@@H]1C=C2c3cccc4c3c(cn4C)C[C@H]2N(C)C1	A488 autofl inconclusive, Fluorescein fluor 4.77e-08M
CN(C)c1ccc(N=Cc2c(O)n(CCC3=CCCCC3)c(=O)[nH]c2=O)cc1	Fluorescein fluor 1.4e-08M, TexasRed autofl inconclusive
Nc1c(C(=O)NCCN2CCOCC2)c2nc3ccccc3nc2n1Cc1ccco1	Fluorescein fluor 1.9e-08M
